About 2,000 (36%) of roughly 5,500 compounds were called active. Another 18% or so got no clear call; they are omitted. Rule as the data show it: active = normalized growth mostly below about 0.91 (no sharp cut-off); inconclusive = no clear call, values can overlap the other calls; inactive = mostly above about 0.92. Some of the results follow.
Assay: chemical genetic growth profiling, strain panel (AID 1159580);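 also: tested at 20 µM; growth read once vehicle control cultures reached saturation at 30 °C; 1 = growth at the plate median or of vehicle wells; lower values mean less growth of the strain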
Conditions: S. cerevisiae deletion strains, growth OD

Measured: normalized growth

CCCC1O[C@@H]2C[C@H]3[C@@H]4CCC5=CC(=O)C=C[C@]5(C)[C@H]4[C@@H](O)C[C@]3(C)[C@]2(C(=O)CO)O1 (stereo not given in full)
inactive: locus YAL040C, strain CLN3, active compounds read low 1.06 | locus YCL061C, strain MRC1 (second series), active compounds read low 0.998 | locus YER002W, strain NOP16, active compounds read low 1.01 | locus YGR078C, strain PAC10, active compounds read low 1.02 | locus YMR263W, strain SAP30, active compounds read low 1 | locus YNL153C, strain GIM3, active compounds read low 0.982 | locus YNL175C, strain NOP13, active compounds read low 0.994 | locus YNL197C, strain WHI3, active compounds read low 0.974 | locus YNL224C, strain SQS1, active compounds read low 1.01 | locus YOR083W, strain WHI5 (second series), active compounds read low 0.992
